In the library only some 18% were active in any assay of this set; here they are far more common.
VDR inh: vitamin D3 receptor (human) inhibition. Potency, µM, without a hit: max response, negative = inhibition, actives largely listed as inhibitors. actives 0.93% (n = 400,000). AID 504847. VDR-SRC2-3 peptide fluorescence polarization, 2 h. P11473
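VDR–SRC2-3 interaction, FP format. Cmpds 23 nl via pintool, brief spin, 2 h ambient incubation.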
KAT2A inh: inhibitors of human GCN5L2 histone acetyltransferase | GCN5L2 HAT assay, ThioGlo1 CoA-SH fluorescence | AID 504327 | Q92830 | actives 0.21% (n = 390,000) | Potency, µM (doses to about 58.9 µM), for the others: at the highest dose activity change, negative = inhibition, actives largely listed as inhibitors
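qHTS, 1536-well. 20nM enzyme, pH 7.5 HEPES/EDTA/Tween-20 buffer; 15 min compound preinc., RT. Start: 75uM H3(1-25), 70uM AcCoA, 50uM ThioGlo1. Read Ex340/Em540 at t=0 (autofluorescence flag) and t=20 min.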
TDP1 cell CPT: DT40-hTDP1 cell growth loss with CPT. Potency, µM (titrated, usually from 46.2 µM), for inactives: top-dose activity change, negative = growth inhibition, hits mostly inhibitors. AID 686979. actives 12% (n = 420,000). chicken DT40 Tdp1-/-;hTDP1 cells + 20 nM CPT, ATP luminescence, 48 h; note: nearly all actives have a fitted effect of over 55% in size
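Cell growth measured by CellTiter-Glo luminescence after a minimum 48 h, 37 C compound exposure with 20 nM CPT in Tdp1-knockout DT40 cells stably expressing hTDP1, seeded 400/well; qHTS titration format.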
TDP1 block: blocks human tyrosyl-DNA phosphodiesterase 1; actives 0.28% (n = 350,000); Potency, µM (doses to about 130 µM), inactives show at the highest dose activity change, negative = inhibition, usual class: inhibitors; recombinant TDP1, AlphaScreen DNA substrate cleavage; Q9NUW8; AID 485290; note: nearly all actives have a fitted effect of over 40% in size
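Tdp1 1 nM final; 15 min RT w/ cpd; substrate 15 nM, 5 min; beads 10 ug/ml, 10 min; AlphaScreen read. Neg ctrl: no enzyme.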
DT40 TDP1 no CPT: qHTS for Inhibitors of human tyrosyl-DNA phosphodiesterase 1 (TDP1): qHTS in cells in absence of CPT | AID 686978, 2013 | Potency, µM (top dose mostly 46.2 µM), for the others: at the highest dose activity change, negative = growth inhibition, actives largely listed as inhibitors | DT40 Tdp1-/- hTDP1 cells, no CPT, ATP luminescence, 48 h | actives 15% (n = 420,000); note: nearly all actives have a fitted effect of over 55% in size
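Chicken DT40 Tdp1-/- cells complemented with human TDP1, screened without camptothecin (DMSO vehicle only), 400 cells/well. Compounds pin-transferred, cells incubated at 37 °C for at least 48 hr. Growth read as ATP-dependent luminescence (CellTiter-Glo, 30 min at RT).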
PLK1 PBD block: PLK1 (human) polo-box domain binding inhibition. P53350. Plk1 PBD binding of FITC phosphopeptide, fluorescence polarization. Potency, µM, for inactives: max response, negative = inhibition, usual class: inhibitors. actives 2.8% (n = 360,000). AID 720504; note: series mostly up to about 57 µM; nearly all actives have a fitted effect of over 65% in size
Target sequence (P53350 whole entry, looked up, the tested form may be a part): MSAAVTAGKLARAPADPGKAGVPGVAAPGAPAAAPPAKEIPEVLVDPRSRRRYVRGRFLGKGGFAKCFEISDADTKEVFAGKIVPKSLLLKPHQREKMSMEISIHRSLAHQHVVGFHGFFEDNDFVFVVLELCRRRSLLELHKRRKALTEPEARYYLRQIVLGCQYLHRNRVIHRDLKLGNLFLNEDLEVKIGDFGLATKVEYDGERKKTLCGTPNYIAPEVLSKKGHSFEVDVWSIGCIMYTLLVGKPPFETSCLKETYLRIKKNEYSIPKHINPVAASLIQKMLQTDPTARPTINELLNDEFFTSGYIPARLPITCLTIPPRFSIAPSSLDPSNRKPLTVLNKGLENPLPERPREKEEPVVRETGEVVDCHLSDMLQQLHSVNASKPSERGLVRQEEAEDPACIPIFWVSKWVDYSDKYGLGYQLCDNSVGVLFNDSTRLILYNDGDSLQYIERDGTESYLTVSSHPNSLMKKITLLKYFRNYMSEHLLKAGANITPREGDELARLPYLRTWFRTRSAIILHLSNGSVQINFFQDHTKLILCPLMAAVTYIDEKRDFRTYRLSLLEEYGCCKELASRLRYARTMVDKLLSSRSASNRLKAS
Starred values were filed as active, the others as inactive; ? = inconclusive; nt = no result shown; ! = not confirmed by another sample; [ ] = remark or other dose. Calls come from the whole dose curve; as a rule, active = well fitted curve in the direction sought with a large enough effect; inconclusive = small, poorly fitted or top-dose-only effect, or another doubt; inactive = no such curve, though single readings can be large; an effect the other way counts as inactive or inconclusive. % is set by controls: 0 for no effect and ±100 for the full control effect; potency is the fitted concentration of half-maximal effect.

SMILES	VDR inh	KAT2A inh	TDP1 cell CPT	TDP1 block	DT40 TDP1 no CPT	PLK1 PBD block
COC(=O)[C@@]12C[C@@H](CC(=O)N3CCCC3)C(=O)N(Cc3ccccc3)C1=CCC(C)(C)C2	nt	nt	23µM*	nt	?	-2%
O=C(c1cc2c(Cl)nc3ccccc3c2s1)N1CCCCC1	-4%	-3%	?	5%	?	nt
Cc1ccc(S(=O)(=O)N2CCCC2)cc1C(=O)NCCOc1ccccc1	-2%	0%	-24%	0%	-30%	0%
O=C(OCC#CCSc1nnc(-c2cccc3ccccc23)o1)c1ccc(F)cc1F	nt	nt	nt	-7%	nt	nt
Clc1ccc(-c2csc(N3CCSCC3)n2)cc1	-29%	-4%	-16%	1%	29%	24µM*
CCCOc1ccc(C(=O)Nc2cc(S(=O)(=O)N3CCOCC3)ccc2N2CCN(CC)CC2)cc1OC	-24%	nt	-4%	nt	-18%	-3%
O=C(Nc1ccc(-c2cn3ccsc3n2)cc1)C1COc2ccccc2O1 (centres undefined)	-1%	-7%	21µM*	7%	?	-8%
S=c1[nH]nc(-c2cc(-c3ccccc3)n[nH]2)n1/N=C/C(Br)=C/c1ccccc1	-21%	?	2.9µM*	6%	2.6µM*	?
COc1ccc(NC(C)C(=O)N/N=C/c2ccccc2OCc2ccc(Br)cc2)cc1 (centres undefined)	-7%	-4%	?	12%	22µM*	-11%
CCc1ccc(S(=O)(=O)Nc2ccc3[nH]c(=O)sc3c2)cc1	14%	1%	?	1%	?	nt
Cc1ccc(/C=C/c2onc(C)c2S(=O)(=O)N2CCC(C(=O)Nc3cccc(C#N)c3)CC2)cc1	-6%	-7%	3.3µM*	1%	3.7µM*	nt
CCCCN(CC)C(=O)Cn1cnc2ccc(S(=O)(=O)N3CCC(C)CC3)cc2c1=O	-19%	-4%	-16%	3%	-18%	-5%
Cc1ccccc1NC(=S)NC1CCN(Cc2ccccc2)CC1	4%	1%	-28%	-1%	-38%	8%
CC(C)(C)OC(=O)N(CCc1ccccc1)Cc1cccc(OCc2cccc(NC(=O)C3CCC3)c2)c1	14%	nt	?	nt	?	-4%
CCOc1ccc(N(C(=O)c2snc(C(N)=O)c2N)C(C(=O)NCC2CCCO2)c2ccc(C)o2)cc1 (centres undefined)	-20%	6%	18µM*	17%	?	2%
COc1cc2c(cc1OC)C(c1ccccc1)CN(C)CC2 (centres undefined)	1%	-9%	nt	6%	nt	nt
CCN(CC)c1ccc(NC(=O)CCS(=O)(=O)c2ccc3c(c2)oc(=O)n3C)c(C)c1	2%	-1%	?	-6%	-8%	nt
COc1ccc(-c2c(-c3ccc4c(c3)OCO4)noc2C)cn1	5%	0%	?	nt	11µM*!	9%
CC[C@H](C)[C@H](N)C(=O)N[C@@H](CC(N)=O)C(=O)N1CCC[C@H]1C(=O)N[C@H](C(=O)N[C@@H](Cc1ccc(O)cc1)C(=O)N[C@@H](CCCN=C(N)N)C(=O)N[C@@H](CC(C)C)C(=O)N[C@@H](CCCN=C(N)N)C(=O)N[C@@H](Cc1ccc(O)cc1)C(N)=O)[C@@H](C)CC	0%	-2%	nt	11%	nt	nt
CC(C)S(=O)(=O)c1oc(-c2ccc(F)cc2)nc1S(=O)(=O)c1ccccc1	?	-12%	0.73µM*	5%	0.46µM*	nt
Cc1[nH]c(C)c(C(=O)/C=C/c2ccc([N+](=O)[O-])cc2)c1C	?	-4%	16µM*	nt	23µM*	-4%
Brc1ccc2c(c1)OCCOCCOCCOCCOCCO2	-20%	3%	-22%	3%	?	-1%
CCCn1nnc(NC(=S)NC(=O)c2cccs2)n1	-18%	38%	21µM*	1%	18µM*	-8%
O=C1C(=O)N(CCN2CCCCC2)c2ccccc21	0%	-4%	-28%	-3%	-9%	-7%
COc1ccc2[nH]cc(CCNc3ncncc3-c3ccccc3OC)c2c1	-14%	-13%	-95%	nt	?	nt
SMILES	VDR inh	KAT2A inh	TDP1 cell CPT	TDP1 block	DT40 TDP1 no CPT	PLK1 PBD block
COc1ccc(CN2C(=O)C(CC(C)C)Nc3ncnc(N4CCCCC4)c32)cc1 (centres undefined)	-20%	-10%	?	-1%	?	-21%
O=C(C(=O)N1CCN(Cc2ccc3c(c2)OCO3)CC1)c1c[nH]c2ccccc12	15%	-9%	?	5%	-24%	-9%
CCOc1ccc2nc(CN3CCN(Cc4ccccc4OCC)C(CCO)C3)ccc2c1 (centres undefined)	-24%	0%	23µM*	nt	26µM*	-17%
Cc1ccc(C2=Nc3ccccc3N(CC(=O)Nc3ccccc3F)C(=O)C2)cc1C	12%	-10%	23µM*	10%	26µM*	nt
CC1(c2ccccc2)NC(=O)N(NC(=O)COC(=O)c2cc(Br)ccc2O)C1=O (centres undefined)	4%	2%	-7%	-15%	-14%	-5%
Cc1ccc2c(=O)cc(CSc3nnc(-c4ccccc4)n3C)[nH]c2c1C	2%	-6%	-17%	5%	-22%	nt
COc1cccc(Nc2nc(-c3ccccc3)c3cc(C)ccc3n2)c1	-15%	-11%	7.3µM*	3%[2.28 µM]	?	nt
O=C(/C=C/c1ccc(O)cc1)c1ccc(NC2=C(N3CCCCC3)C(=O)c3ccccc3C2=O)cc1	?	-9%	1.3µM*	11%	1.6µM*	-24%
COc1cccc(-c2oc3ccc(C)cc3c(=O)c2O)c1	-1%	-18%	21µM*	3%	13µM*	nt
CCOC(=O)c1c(C)oc2nc(C)nc(NCc3ccc(Cl)cc3)c12	18%	27%	?	4%	?	nt
CC1C/C(=N/NC(=O)c2cccc(F)c2)c2ccc(O)cc2C1 (centres undefined)	15%	-3%	22µM*	0%	?	-8%
Cc1ccc(OCCNC(=O)Cc2ccc(S(=O)(=O)N3CCOCC3)s2)cc1	10%	-6%	-16%	6%	-26%	-1%
COC(=O)c1ccc2nc(-c3ccc(Cl)cc3)c(Cc3ccc(OC)cc3C)n2c1	nt	nt	?	nt	?	-1%
CC(C)CC1Nc2ncnc(N3CCN(c4ccccc4)CC3)c2N(Cc2ccc(Br)cc2)C1=O (centres undefined)	0%	-5%	16µM*	nt	18µM*	-14%
CCCC1S/C(=N/N=C/c2cccs2)NC1=O (centres undefined)	6%	20%	?	3%	?	17µM*
CC(NC(=O)C(=O)Nc1c2c(nn1-c1ccc(F)cc1)CSC2)c1ccccc1 (centres undefined)	5%	1%	-86%	13%	8.2µM*	nt
O=C(N/N=C/c1cccc(O)c1)c1ccc(NC(=O)c2cccc([N+](=O)[O-])c2)cc1	2%	-10%	?	5%	18µM*	-6%
CCOc1ccccc1NC(=O)CC1Nc2cc(C)c(C)cc2NC1=O (centres undefined)	-16%	-4%	18µM*	2%	?	-5%
O=C1CC(SCc2nc3ccccc3[nH]2)C(=O)N1c1ccc(Cl)cc1 (centres undefined)	-8%	5%	?	5%	?	-16%

Source: PubChem BioAssay (National Center for Advancing Translational Sciences (NCATS))
